# Laboratory results reported in PubChem BioAssay (NCI).
# Compounds without any hit were thinned out: in the full panel of roughly 83,000, 20% have a hit.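 Single-dose data. Exposure time 48 hours. Values below 10 considered active.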 Unmarked numbers belong to inactive results. Calls of active or inactive are those of the source.
# Legend:
# Test in all cases: NCI-60 one-dose screen, 48 h (100 = growth as untreated, 0 = no growth, -100 = all killed)
# Conditions in all cases: 10 µM unless noted
# NCI-H23 lung = tested on: NCI-H23 lung
# NCI-H226 lung = tested on: NCI-H226 lung
# NCI-H322M lung = tested on: NCI-H322M lung
# HOP-62 NSCLC = tested on: HOP-62 NSCLC
# NCI-H460 lung = tested on: NCI-H460 lung
# NCI-H522 lung = tested on: NCI-H522 lung
# A549/ATCC NSCLC = tested on: A549/ATCC NSCLC
# 786-0 renal = tested on: 786-0 renal
# COLO 205 colon = tested on: COLO 205 colon
# DU-145 prostate = tested on: DU-145 prostate
# MALME-3M melanoma = tested on: MALME-3M melanoma
# MDA-MB-231 breast = tested on: MDA-MB-231 breast
# RXF 393 renal = tested on: RXF 393 renal
# SF-268 CNS = tested on: SF-268 CNS
# SF-295 CNS = tested on: SF-295 CNS
# SF-539 CNS = tested on: SF-539 CNS
# UACC-257 melanoma = tested on: UACC-257 melanoma
# M14 melanoma = tested on: M14 melanoma
# K-562 leukemia = tested on: K-562 leukemia
# HOP-92 NSCLC = tested on: HOP-92 NSCLC
Structure (SMILES),growth (NCI-H23 lung),growth (NCI-H226 lung),growth (NCI-H322M lung),growth (HOP-62 NSCLC),growth (NCI-H460 lung),growth (NCI-H522 lung),growth (A549/ATCC NSCLC),growth (786-0 renal),growth (COLO 205 colon),growth (DU-145 prostate),growth (MALME-3M melanoma),growth (MDA-MB-231 breast),growth (RXF 393 renal),growth (SF-268 CNS),growth (SF-295 CNS),growth (SF-539 CNS),growth (UACC-257 melanoma),growth (M14 melanoma),growth (K-562 leukemia),growth (HOP-92 NSCLC)
COc1cccc(-c2nc3sccn3c2-c2ccnc(NCCN3CCCNS3(=O)=O)n2)c1,99.4%,81.4%,95.6%,123%,68.8%,92.2%,99.2%,77.5%,51.5%,79.2%,24.2%,83.3%,76.7%,94.7%,106%,111%,65.4%,18%,,
COc1ccc(C(=O)O)cc1.[Ag],103%,101%,102%,113%,87.1%,11.8%,93.4%,107%,,106%,-51.3% (active),103%,100%,97%,114%,94.9%,94.9%,106%,-27.4% (active),
CC(=O)Nc1c(Br)cc2c(c1Br)Cc1cc(Br)ccc1-2,72.8%,85%,88.2%,29.1%,38.8%,76%,20.8%,87%,,91.9%,99.2%,51.1%,92%,69.9%,-18.8% (active),86.5%,89.1%,62.4%,80.5%,
CCCCCCCCCCCCNC(=O)N[C@H](C(=O)N[C@H]1/C=C/OCCNC(=O)/C=C/[C@H](C(C)C)NC1=O)C(C)C,60.4%,-3.01% (active),97.1%,76.7%,82.6%,47.6%,94.7%,99.8%,103%,66.9%,71%,81.2%,83.6%,46.2%,95.2%,54.6%,93.1%,87.2%,,
CC(=O)Oc1ccccc1C(=O)Nc1ncc([N+](=O)[O-])s1,6.3% (active),63.5%,10.8%,67.1%,13.4%,-15.9% (active),51.2%,-11.4% (active),,32.1%,-10.6% (active),26.9%,54.5%,18.7%,9.28% (active),39.5%,39.2%,14.6%,-8.68% (active),
COc1ccc(/C=C(\C#N)c2cc(OC)c(OC)c(OC)c2)cc1,1.46% (active),-8.11% (active),42.8%,24.1%,7.57% (active),5.56% (active),20.8%,18.2%,-69.7% (active),-1.75% (active),69.1%,38.4%,48.7%,27%,14.1%,8.76% (active),65.7%,8.3% (active),,
CCCCCCCCOC(=O)C(C)OC(=O)OCCOCCOC(=O)OC(C)C(=O)OCCCCCCCC (configuration not stated),113%,102%,92.4%,105%,107%,,102%,104%,119%,104%,89.3%,107%,110%,103%,93.6%,109%,107%,96.5%,,
Cc1[nH]c2ccccc2c1C1=CC(=O)C=CC1=O,92.8%,94.2%,120%,94.7%,111%,,93.2%,84.3%,55.7%,103%,123%,87.7%,115%,83.7%,127%,79.1%,91.6%,79.4%,33.4%,
CCn1c(Cc2ccccc2Nc2c(Cl)cccc2Cl)nnc1SCC(=O)Nc1ccccc1C(F)(F)F,89.7%,82.3%,79.4%,98.1%,95.8%,,76.8%,92%,,103%,100%,84.8%,94.6%,100%,90.6%,106%,101%,92.2%,72.5%,
COc1ccc(C(=O)N2N=C(c3ccc(F)cc3)CC2c2cn(-c3ccccc3)nc2-c2ccccc2)cc1 (configuration not stated),51%,91.2%,80%,40.5%,53.3%,,41.1%,69.6%,57%,57.5%,73.7%,60.2%,73.7%,70.1%,65.1%,85.7%,78.6%,55%,40.3%,
NC(N)=N/N=C/c1cccc(Cl)c1Cl,86.9%,84.8%,96.9%,82.5%,64.2%,,87.9%,83.6%,-33.1% (active),69.3%,94.9%,81.6%,81.3%,69.5%,109%,96.4%,70.1%,62.7%,4.22% (active),
Cc1c2c(cc3c1[nH]c1ccccc13)C=NCC2,88.7%,93%,99.7%,96%,95.5%,,91.5%,80.8%,78.2%,94.9%,103%,90.4%,84.9%,95.5%,92.4%,92.8%,106%,91%,62.3%,
COc1ccccc1CNCCCN1C(=O)c2ccc3c4c(ccc(c24)C1=O)C(=O)N(CCCOCCCCOCCCN)C3=O,-67.6% (active),-10.8% (active),-12.1% (active),14%,-65.5% (active),,-33.8% (active),14.3%,-95% (active),-74% (active),-93.1% (active),-4.84% (active),-42.6% (active),-21.5% (active),-9.19% (active),-34.9% (active),-91.7% (active),-85.4% (active),,
Cc1cccc2nc3ccccc3c(Nc3ccc(NS(C)(=O)=O)cc3)c12,57.8%,5.12% (active),92.8%,35.2%,,,,38.2%,51.1%,23.1%,40.4%,72.9%,55.4%,57.9%,21.6%,39.6%,,70.7%,35.1%,-3.43% (active)
Fc1ccc(-c2nc(-c3ccc(-c4nc5ccc(F)cc5[nH]4)cc3)no2)cc1,67.7%,54.9%,70.5%,79.6%,67.4%,,75.4%,102%,71.6%,39.4%,68.3%,74.3%,79.8%,66.1%,73.4%,69.2%,87.8%,62.3%,63%,
O=C(CC(=O)c1ccccc1F)Nc1ccc([N+](=O)[O-])cc1,105%,86.2%,91.5%,114%,,,,101%,105%,119%,93.6%,103%,103%,105%,98%,93.2%,,100%,91.9%,79.6%
COc1ccc2[nH]cc(C3(c4c[nH]c5ccc(OC)cc45)C(=O)Nc4ccc(F)cc43)c2c1,97%,70%,98.1%,83.3%,4.92% (active),,75.3%,82.6%,72.9%,81.2%,80.1%,101%,78.8%,53.9%,56.7%,78.5%,94%,86.7%,-16.5% (active),
CCCCOc1nc2ccc(C)cc2cc1/C=C/C(=O)/C=C(O)/C=C/c1cc2cc(C)ccc2nc1OCCCC,92%,102%,92%,87.3%,106%,,91.7%,96.5%,114%,112%,118%,103%,108%,103%,101%,103%,89.4%,98.4%,99.2%,
